These results are taken from PubChem BioAssay (Tox21).

The structures appear in SMILES notation. Results filed as inconclusive are left out. A call without a number means that no potency is given here. The source made the active and inactive calls. The call rests on the fitted dose curve.
Potency means the concentration at half of the fitted maximal effect.

The nature of the assay: qHTS assay to identify small molecule antagonists of the sonic hedgehog signaling (Shh) pathway (AID 1259369). Further: nearly all actives have a fitted effect of over 45% in size. The following applies: NIH/3T3 Gli1-Luc reporter, Shh antagonist, luminescence 24 h; series mostly up to 92.4 µM. The source says:
U.S. Tox21 Program National Center for Advancing Translational Sciences [NCATS] NIH Chemical Genomics Center [NCGC] U.S. Environmental Protection Agency [EPA] National Institutes of Environmental Health Sciences [NIEHS] National Toxicology Program [NTP] U.S. Food and Drug Administration [FDA] Tox21 Assay Overview: The sonic hedgehog (Shh) pathway is essential for normal embryonic development. Dysregulation of the Shh pathway can cause severe developmental defects in organs. Therefore chemicals that interfere with the pathway are potential developmental toxicants. A cell line designated 3T3Gli1-Luc (DMB/OARSA/CFSAN/FDA, Laurel, MD), a NIH/3T3 derived clone containing stably integrated Gli1-Luc reporter is used to detect chemical interference of the Shh pathway, by changes in the expression of the firefly Luc gene under the control of the Gli1 transcriptional response element. This cell line was used to screen Tox21 libraries for identifying and prioritizing the potential developmental toxicants that interfere Shh pathway. Conditioned medium-stimulated mode was used to screen for chemicals inhibiting Shh signaling.
Tox21 Assay Protocol Summary: 3T3 Gli1-Luc cells were dispensed at 2,000 per well in 5uL of culture medium into white solid bottom 1536-well plates (Greiner Bio-One, Monroe, NC) using a Multidrop Combi (Thermo Scientific, Waltham, MA) dispenser. The assay plates were incubated at 37 C and 5% CO2 for 4hr, and then 23nL of compounds dissolved in DMSO and positive control were transferred using a Pintool station (Wako, San Diego, CA). The compound transfer was followed by the addition of 1ul conditioned medium or assay buffer using two separate tips of Flying Reagent Dispenser (FRD, Aurora Discovery, San Diego, CA). The assay plates were incubated at 37C and 5% CO2 for 24hr. For luciferase read, 4uL of Amplite Luciferase reporter gene assay reagent (AAT Bioquest, Inc. Sunnyvale, CA) was added to each well of the assay plates using FRD and incubated at room temperature for 30min. The luminescence signal was measured using a ViewLux plate reader (Perkin Elmer, Shelton, CT).
For `C=COCCCC`, the Potency result was “inactive”.

On to `O=c1cc[nH]cc1`, for which the Potency entry is “inactive”.

`CN1CCN(c2ccccc2/C=C2\SCCN(c3ccc(Cl)c(Cl)c3)C2=O)CC1`: the Potency was 5.45 µM (active).

Consider `CCOc1nc(F)cc2nc(S(=O)(=O)Nc3c(Cl)cccc3C(=O)OC)nn12`, for which the Potency entry is “inactive”.

With `Nc1ccc(N)c([N+](=O)[O-])c1`, the Potency was 8.63 µM (active).

Regarding `Cc1cc(C)c(O)c(C(C)(C)C)c1`, the Potency result was “inactive”.

In the case of `O=C(NCc1ncc(C(F)(F)F)cc1Cl)c1c(Cl)cccc1Cl`, the Potency entry is “inactive”.

`CC(C)C(=O)C(C)C`: the Potency result is “inactive”.

As to `CC(C)c1ccc2sc3ccccc3c(=O)c2c1`, the Potency result is “inactive”.

As for `CCCCCN=C(N)N/N=C/c1c[nH]c2ccc(OC)cc12`, the Potency is 1.68 µM (active).

As to `CCC(=O)OC/C=C(\C)CCC=C(C)C`, the Potency result is “inactive”.

Take `Cc1ccc(Cl)c(N)c1Cl`: the Potency was 21.7 µM (active).

Turning to `Oc1ccc(C2(c3ccc(O)c(C4CCCCC4)c3)CCCCC2)cc1C1CCCCC1`, the Potency is 12.2 µM (active).

Take `Nc1cc([N+](=O)[O-])cc(Cl)c1O`: the Potency entry was “inactive”.

In the case of `CC1=CC[C@@H](C(C)(C)O)CC1`, the Potency result is “inactive”.

Turning to `Cc1ccc2sc3cccc(C)c3c2c1`, the Potency entry is “inactive”.

Regarding `CCc1c(C)cc(N)c(CC)c1N`, the Potency entry was “inactive”.

Turning to `CN1CCN(CCCN2c3ccccc3Sc3ccc(Cl)cc32)CC1`, the Potency is 16.8 µM (active).

`O=[N+]([O-])c1ccc(CO)cc1`: the Potency result was “inactive”.

Turning to `Nc1c(Br)cc([N+](=O)[O-])cc1Br`, the Potency entry is “inactive”.

Turning to `CCCCCCCCCCCCN1CCCC1=O`, the Potency entry is “inactive”.

With `Cn1c(=O)[nH]c2ncn(C)c2c1=O`, the Potency result is “inactive”.

Turning to `O[Si](c1ccccc1)(c1ccccc1)c1ccccc1`, the Potency was 12.2 µM (active).

For `CN1CC[C@H](c2c(O)cc(O)c3c(=O)cc(-c4ccccc4Cl)oc23)[C@H](O)C1`, the Potency was 0.0473 µM (active).

For `CN[C@H]1CC[C@@H](c2ccc(Cl)c(Cl)c2)c2ccc(S(N)(=O)=O)cc21`, the Potency is 3.06 µM (active).

On to `CCCOC(=O)c1ccc(O)cc1`, for which the Potency is 2.43 µM (active).

For the compound `CC(C)=NNC(N)=S`, the Potency was 13.7 µM (active).

`CC1CCC(C(C)(C)O)CC1` (stereo not given): the Potency result was “inactive”.

For the compound `SC1CCCCC1`, the Potency entry was “inactive”.

For the compound `CCC(O)CO` (stereo not given), the Potency result was “inactive”.

As to `[Cl][Dy]([Cl])[Cl]`, the Potency was 8.63 µM (active).

Turning to `CC/C=C\C/C=C\C/C=C\CCCCCCCC(=O)OC`, the Potency was 43.3 µM (active).

`Nc1ccc(F)c([N+](=O)[O-])c1`: the Potency result was “inactive”.

Regarding `C/C(=N\[Si](C)(C)C)O[Si](C)(C)C`, the Potency result is “inactive”.

As for `CC(c1cc(C(C)(C)C)cc(C(C)(C)C)c1O)c1cc(C(C)(C)C)cc(C(C)(C)C)c1O`, the Potency result was “inactive”.

`CC(C=O)c1ccccc1` (stereo not given): the Potency result was “inactive”.

Turning to `[Cl][Eu]([Cl])[Cl]`, the Potency is 7.7 µM (active).

Regarding `Cc1ccc(C2OC[C@@H]3OC(c4ccc(C)cc4)O[C@H]([C@H](O)CO)[C@@H]3O2)cc1` (stereo not given in full), the Potency entry is “inactive”.

As for `O=C(Nc1ccccc1)c1cc(Cl)ccc1O`, the Potency was 15.4 µM (active).

For the compound `C/C=C/C(=O)OCC(C)C`, the Potency entry is “inactive”.
